Beta cell apopt: inhibitors of cytokine-induced beta cell apoptosis, primary screen, luminescence; hit rate 0.8% among 300,000; INS-1E cytokine-induced death, ATP luminescence, 48 h; percent of positive-control rescue, neutral wells zero; protection from apoptosis, % (test concentration not listed);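 active = Every replicate reaches about 75%, or at least half do and their mean reaches it too, limit read from the data; inconclusive = At least half of replicates reach the limit but their mean does not; inactive = Under half of replicates reach the limit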;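 also: higher means more ATP so stronger rescue from cytokine killing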
aSyn UTR inh: MLPCN primary screen, SNCA 5' untranslated region. alpha-synuclein 5'UTR reporter, inhibitor activity. AID 1813, 2009. hit rate 0.82% among 300,000. inhibition, % (tested at 7.5 µM); in the data active = inhibition above about 60%; inconclusive = no clear call, values can overlap the other calls;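 also: H4 neuroglioblastoma cells stably carrying SNCA 5'UTR luciferase fusion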
CSC inhib: cancer stem cell viability inhibitors, primary screen, luminescence; cancer stem cell-like cells viability; inhibition, % at 7.5 µM; hit rate 1.1% among 300,000; in the data active = inhibition above about 75%; inconclusive = no clear call, values can overlap the other calls; tested in HMLE shEcad cells
A1 inh: caspase 3/7 activation in MEF A1-2A-BIM cells, primary screen, A1 inhibitor project, cell-based, luminescence, HTS; AID 2462, 2010; caspase activation, % (test concentration not listed); hit rate 0.066% among 330,000; Caspase-Glo 3/7 luminescence, 3 h; percent of clofoctol response, vehicle zero;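 active = over half of replicate activation scores above 10%, or exactly half above 10 with the replicate mean above 10; inconclusive = replicate mean below 10 yet half the replicates above 10; inactive = over half of replicates below 10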
Mdm2-MdmX inh: inhibitors of human Mdm2-MdmX association, primary screen, cell-based, luminescence, split luciferase, SaOS-2, uHTS | SaOS-2 split-luciferase Mdm2/MdmX complementation | inhibition, % at 8 µM | hit rate 3% among 330,000;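 active = inhibition of at least 50% at 8 µM in the primary screen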
Target sequence (O15151 whole entry, looked up): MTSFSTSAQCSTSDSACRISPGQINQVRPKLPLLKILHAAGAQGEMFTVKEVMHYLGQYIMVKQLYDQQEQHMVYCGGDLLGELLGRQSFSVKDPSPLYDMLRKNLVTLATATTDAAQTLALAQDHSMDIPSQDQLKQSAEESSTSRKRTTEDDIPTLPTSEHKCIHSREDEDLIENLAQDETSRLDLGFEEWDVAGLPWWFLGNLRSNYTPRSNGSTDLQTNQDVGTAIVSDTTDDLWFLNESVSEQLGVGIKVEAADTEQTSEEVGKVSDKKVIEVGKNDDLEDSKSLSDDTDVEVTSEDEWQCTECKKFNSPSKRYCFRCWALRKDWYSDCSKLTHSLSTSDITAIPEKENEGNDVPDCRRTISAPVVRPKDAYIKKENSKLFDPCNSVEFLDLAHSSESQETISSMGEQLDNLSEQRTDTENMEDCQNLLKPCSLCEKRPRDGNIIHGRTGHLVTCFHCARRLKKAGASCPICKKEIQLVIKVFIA
Target sequence (Q00987 whole entry, looked up): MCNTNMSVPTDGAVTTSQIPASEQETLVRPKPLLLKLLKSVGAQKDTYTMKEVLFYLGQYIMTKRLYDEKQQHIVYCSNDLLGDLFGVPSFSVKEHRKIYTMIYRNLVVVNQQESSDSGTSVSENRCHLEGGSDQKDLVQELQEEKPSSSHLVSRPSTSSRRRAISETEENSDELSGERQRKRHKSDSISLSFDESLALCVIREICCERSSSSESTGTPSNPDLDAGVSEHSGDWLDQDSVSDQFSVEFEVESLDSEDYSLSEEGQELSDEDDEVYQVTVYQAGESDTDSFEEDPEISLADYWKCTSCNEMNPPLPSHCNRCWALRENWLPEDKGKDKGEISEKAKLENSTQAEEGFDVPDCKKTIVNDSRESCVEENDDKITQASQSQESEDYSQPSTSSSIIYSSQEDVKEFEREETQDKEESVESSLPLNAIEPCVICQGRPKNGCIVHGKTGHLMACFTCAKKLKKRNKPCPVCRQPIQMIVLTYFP
Numbers stand for hits; 0 = inactive; ? = inconclusive; - = no result shown. Rows were chosen to be rich in hits. Some 4.1% of all compounds tested hit in one or more screens of this group.

SMILES	Beta cell apopt	aSyn UTR inh	CSC inhib	A1 inh	Mdm2-MdmX inh
Oc1ccccc1-c1cc(C(F)(F)C(F)F)nc(-c2ccccc2)n1	0	-	0	0	0
O=C(O)CCn1nnc(-c2cccs2)n1	0	0	0	0	0
O=C(Nc1nc2c(s1)COc1ccccc1-2)c1cccs1	0	0	0	0	0
O=C(Nc1ccc(Cl)c(Cl)c1)Nc1nccs1	0	0	95	0	0
CCOc1ccc(-c2cc(CCCC(=O)Nc3cc(OC)ccc3OC)no2)cc1	0	83	0	0	0
CCc1ccc(/C=C2\SC(=S)N(CCC(=O)N3CCN(C)CC3)C2=O)cc1	0	0	0	0	0
COc1cc(/C=C/c2ccc3cccc(OC)c3n2)c(O)c([N+](=O)[O-])c1	0	0	0	0	0
Cc1ccc(OCC(=O)OCC(=O)c2cccc([N+](=O)[O-])c2)cc1C	0	0	0	0	0
CCc1cc(-c2n[nH]c(C)c2Oc2ccc(C(C)C)cc2)c(O)cc1O	0	0	113	0	0
CC(C)(Sc1ccc(CCN(CCCCC2CCCCC2)C(=O)NC2CCCCC2)cc1)C(=O)O	0	-	99	0	0
CN1CCc2c(sc(NC(=O)c3ccc(S(=O)(=O)N4CCCC4)cc3)c2C(N)=O)C1	0	0	0	0	0
Cn1ncc(Br)c1C(=O)N1CCCCCC1	0	0	0	0	0
NNC(=O)c1cccc(COc2ccc3c(c2)CCC3)c1	-	71	0	0	0
CCN(C[C@H]1N[C@@](C)(C(=O)OC)[C@H]2C(=O)N(C)C(=O)[C@@H]12)C(=O)COc1ccccc1	0	-	0	0	0
CC1(C)Cc2c(C#N)c(NCC3CCCO3)nc(-c3ccco3)c2CO1 (stereo not drawn)	0	0	-	0	0
O=S(=O)(Nc1ccc(-c2csc(-c3ccccc3)n2)cc1)c1ccc(F)cc1	0	0	-	0	0
O=c1c2ccc([N+](=O)[O-])c3cccc(c32)c2nc3ccccc3n12	0	79.0	0	0	0
CCCC(=O)NC(c1ccc(OC)c(OC)c1)c1c(O)ccc2ccccc12 (stereo not drawn)	0	0	0	0	0
C[C@]12c3[nH]c4cc(-c5ccco5)ccc4c3CCN1C(=O)[C@@H](CC(=O)NCc1ccco1)C[C@@H]2C(=O)N1CCCCC1	-	-	-	-	0
O=C(N/N=C/c1ccc[nH]1)c1sc2ccccc2c1Cl	0	0	92.7	0	0
CCOC(=O)C1=C(COC(=O)c2ccc(Cl)cc2[N+](=O)[O-])NC(=O)NC1C (stereo not drawn)	-	0	0	0	0
Clc1ccccc1N1CCN(Cc2c[nH]c3ccccc23)CC1	0	64.1	0	0	0
CCCCNc1c(-c2ccc(SC3CCCCC3)c(OC)c2)nc2ccc(C)cn12	0	-	101.2	0	0
CC(=O)N1CCc2cc(S(=O)(=O)NCCC3=CCCCC3)ccc21	87.5	0	-	0	0
Cc1ccc(NC(=S)N2CCN(S(=O)(=O)c3ccc(F)cc3)CC2)cc1	0	0	0	0	0
SMILES	Beta cell apopt	aSyn UTR inh	CSC inhib	A1 inh	Mdm2-MdmX inh
CC(OC(=O)c1cccs1)C(=O)NC1CCCCC1C (stereo not drawn)	0	-	95.8	0	0
COc1ccc(C(=O)/C=C/c2ccc(N3CCCCC3)c([N+](=O)[O-])c2)c(OC)c1	0	0	97	0	-
N#CCCCc1cc2ccccc2cn1	0	-	-	0	0
C/C(=N\NC(N)=S)c1cc(-c2ccccc2)c(-c2ccccc2)s1	-	0	99.4	0	0
Cc1cc(SCC(=O)c2cccc([N+](=O)[O-])c2)nc(=O)[nH]1	-	0	0	0	-
COc1c(OC(C)=O)ccc(/C=C/c2ccc3cccc(OCc4ccccc4)c3n2)c1[N+](=O)[O-]	0	0	86.6	0	0
Cn1nc(-c2ccc(NCCO)c([N+](=O)[O-])c2)c2ccccc2c1=O	0	0	0	0	0
CSc1ncc(Cl)c(C(=O)Nc2cccc(C)c2)n1	0	0	0	0	0
Cc1cc2c(cc3c(=O)n(CC(=O)NCCCN4CC(C)CC(C)C4)ncn32)s1 (stereo not drawn)	0	0	0	0	0
O=C(Nc1cccc2ccccc12)C12CC3CC(C1)CC(n1cnc([N+](=O)[O-])n1)(C3)C2	-	73	0	0	0
COCc1cc(CN2CCCC(C(=O)Nc3ccc(-c4ccco4)cc3)C2)ccc1OC (stereo not drawn)	0	0	0	0	0
CCOC(=O)c1c(CSC(=N)N)n(C)c2cc(Br)c(OC(C)=O)cc12	0	0	0	0	0
Cc1ccc2nc(-c3ccncc3)cc(-c3ccccc3)c2c1	0	0	0	0	0
Cc1cc2c(cc1C)C(c1cc(Br)ccc1F)CC(=O)N2 (stereo not drawn)	0	64.9	172.2	0	0
CCCC(=O)Nc1ccc2c(c1)c1ccccc1n2CC	0	0	0	0	0
COc1ccc(-c2csc(NC(=S)NC(=O)/C=C/c3ccco3)n2)cc1OC	0	63	79	0	-
O=C(NCc1ccccc1F)c1ccncc1	0	0	0	0	0
COc1cc(/C=C/C(=O)c2ccc(NS(=O)(=O)c3ccc(C)cc3)cc2)cc(OC)c1O	0	0	80	0	-
Cc1ccsc1-c1nc(-c2ccccc2)c(-c2ccccc2)[nH]1	0	0	0	0	0
C/C(=N/NC(=O)c1ccc(-c2ccccc2)cc1)c1cc(O)cc(O)c1	0	-	95.8	0	0
COc1ccc(S(=O)(=O)N2CCOCC2)cc1NS(=O)(=O)c1ccc(F)c(F)c1	0	-	0	0	0
COc1ccc(C(=O)NNc2ccccc2)cc1OC	0	0	83	0	0
CCC(=Cc1ccc(CC)cn1)CC	0	0	0	0	0
CSCCC(NC(=O)c1ccco1)C(=O)N1CC(C)OC(C)C1 (stereo not drawn)	0	-	0	0	0
COc1ccc(C(=O)N2CCc3cc4c(cc3C2C)OCCCO4)cc1 (stereo not drawn)	-	0	0	0	0
SMILES	Beta cell apopt	aSyn UTR inh	CSC inhib	A1 inh	Mdm2-MdmX inh
CCOC(=O)N1CCN(c2ccc(C(=O)c3cccc(F)c3)cc2)CC1	0	0	76	0	0
CCOc1ccc(N(C)c2ccc(/C=C3/SC(=S)NC3=O)cc2)cc1	0	0	97.3	0	0
O=C(N/N=C/c1cccc(F)c1)c1c(O)c2ccccc2[nH]c1=O	101	0	0	0	-
O=C(COC(=O)CCc1nc2ccccc2c(=O)[nH]1)Nc1ccccc1OC(F)F	0	-	0	0	0
CCCCC(=O)N/N=C/c1ccc(Sc2cccc3cccnc23)o1	0	0	0	0	0
CCc1ccc(-c2cn3nc(C)c(C)nc3n2)cc1	0	87	0	0	0
CCn1c(-c2ccc(N(C)C)cc2)nc2ccccc21	112.8	0	0	0	0
CCC(=O)N1CCN(c2nc3ccccc3s2)CC1	-	0	0	0	0
C=C(C)Cn1c(SCC)nc2ccccc2c1=O	0	0	0	0	0
O=[N+]([O-])c1ccccc1CN1CCN(Cc2c[nH]c3ccccc23)CC1	116.1	0	0	0	0
O=C(Nc1ccc2c(c1)OCCO2)C(=O)c1c[nH]c2ccccc12	0	0	106.7	0	0
CCc1c(C)nc2ncnn2c1NCCc1ccc(OC)c(OC)c1	0	0	-	0	0

Bioassay records from PubChem BioAssay.
